Measurements reported in PubChem BioAssay (EPA / NIEHS).
Where “and” joins values, the source holds several entries; their conditions need not be identical. Equal values may be shown once. Calls of active or inactive are those of the source. Rule for the calls: active = hit-call score of the fitted dose curve at least 0.9, where 1 is the maximum; inactive = score below 0.9.

How the values were obtained:
[1] = read-out: Macrophage colony-stimulating factor (MCSF), CSF1 (gene 1435); assay: BSK_hDFCGF_MCSF: BioMAP Diversity Plus: hDFCGF Assay for Macrophage colony-stimulating factor (MCSF) Biomarker Activity (AID 2283060); details: primary human foreskin fibroblasts; actives raise or lower the signal
Outline: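 Human foreskin fibroblast primary cultures; M-CSF measured by ELISA 24 hours after chemical dosing. Bidirectional fitting relative to DMSO, with overt cytotoxicity tracked by parallel SRB total-protein staining (0.1% SRB, 10% TCA fixation, 560 nm).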

[2] = BSK_hDFCGF_SRB: Viability Assessment in the BioMAP Diversity Plus: hDFCGF Assay (AID 2283061); details: primary human foreskin fibroblasts;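 note: cells exposed to compound for 24 h before the read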
Outline: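 Human foreskin fibroblasts in 96-well plates were treated 24 h. Total protein was measured by 0.1% SRB staining after 10% TCA fixation, read at 560 nm. Data were fitted bidirectionally against DMSO.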

[3] = read-out: TIMP metallopeptidase inhibitor 1 (TIMP1), TIMP1 (gene 7076); assay: BSK_hDFCGF_TIMP1: BioMAP Diversity Plus: hDFCGF Assay for TIMP metallopeptidase inhibitor 1 (TIMP1) Biomarker Activity (AID 2283062); details: primary human foreskin fibroblasts; actives raise or lower the signal
Outline: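 Human foreskin fibroblast primary cultures dosed for 24 h; secreted/surface TIMP-1 quantified by ELISA. Bidirectional curve fitting against DMSO baseline; cytotoxicity tracked in parallel cultures by SRB total-protein staining.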

[4] = read-out: Monokine induced gamma interferon (MIG), CXCL9 (gene 4283); assay: BSK_hDFCGF_MIG: BioMAP Diversity Plus: hDFCGF Assay for Monokine induced gamma interferon (MIG) Biomarker Activity (AID 2283063); details: primary human foreskin fibroblasts; actives raise or lower the signal
Outline: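 MIG/CXCL9 measured by ELISA 24 h after dosing primary human skin fibroblasts. Activity fitted in both directions against DMSO controls. Cytotoxicity was checked in parallel cultures by SRB staining read at 560 nm.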

[5] = read-out: Matrix Metallopeptidase 1 (MMP1), MMP1 (gene 4312); assay: BSK_hDFCGF_MMP1: BioMAP Diversity Plus: hDFCGF Assay for Matrix Metallopeptidase 1 (MMP1) Biomarker Activity (AID 2283064); details: primary human foreskin fibroblasts; actives raise or lower the signal
Outline: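 Primary human foreskin fibroblasts in the hDFCGF system were dosed with test chemical, and MMP1 was measured by ELISA 24 h later. Values come from bidirectional curve fitting against the DMSO baseline.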

[6] = read-out: Vascular cell adhesion molecule 1 (VCAM1), VCAM1 (gene 7412); assay: BSK_hDFCGF_VCAM1: BioMAP Diversity Plus: hDFCGF Assay for Vascular cell adhesion molecule 1 (VCAM1) Biomarker Activity (AID 2283065); details: primary human foreskin fibroblasts; actives raise or lower the signal;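 for AC50: VCAM-1 protein level quantified by ELISA after 24 h chemical exposure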
Outline: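 Human foreskin fibroblast primary cells dosed with chemical, VCAM-1 measured by ELISA at 24 h. Bidirectional curve fitting relative to DMSO as negative control/baseline.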

[7] = read-out: Plasminogen activator inhibitor-1 (PAI1), SERPINE1 (gene 5054); assay: BSK_hDFCGF_PAI1: BioMAP Diversity Plus: hDFCGF Assay for Plasminogen activator inhibitor-1 (PAI1) Biomarker Activity (AID 2283066); details: primary human foreskin fibroblasts; actives raise or lower the signal
Outline: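 Primary dermal fibroblasts (human foreskin), hDFCGF system; compound 24 h; PAI-1 by ELISA; bidirectional fit vs DMSO control.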

[8] = read-out: Intercellular Adhesion Molecule 1 (ICAM1), ICAM1 (gene 3383); assay: BSK_KF3CT_ICAM1: BioMAP Diversity Plus: KF3CT Assay for Intercellular Adhesion Molecule 1 (ICAM1) Biomarker Activity (AID 2283067); details: primary human keratinocytes with fibroblasts; actives raise or lower the signal
Outline: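 Human keratinocyte–foreskin fibroblast co-culture was treated for 24 h. Cell-surface ICAM-1 was quantified by ELISA, fitted bidirectionally relative to DMSO. Cytotoxicity was checked in parallel cultures by SRB total-protein staining.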

[9] = read-out: Interferon-gamma inducible Protein 10 (IP10), CXCL10 (gene 3627); assay: BSK_KF3CT_IP10: BioMAP Diversity Plus: KF3CT Assay for Interferon-gamma inducible Protein 10 (IP10) Biomarker Activity (AID 2283068); details: primary human keratinocytes with fibroblasts; actives raise or lower the signal
Outline: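 In a primary skin co-culture of keratinocytes and fibroblasts, IP-10 is quantified by ELISA at 24 h after dosing. SRB staining of parallel wells monitors overt toxicity. Curves are fitted both directions against DMSO.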

[10] = BSK_KF3CT_SRB: Viability Assessment in the BioMAP Diversity Plus: KF3CT Assay (AID 2283069); details: primary human keratinocytes with fibroblasts;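 note: total protein by sulforhodamine B staining as a cytotoxicity measure; read 24 h after compound addition; fitted for both signal gain and loss against DMSO baseline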
Outline: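 Human primary keratinocyte plus foreskin fibroblast co-culture exposed to chemicals for 24 h. Total protein measured by 0.1% sulforhodamine B staining after 10% TCA fixation, read at 560 nm; bidirectional fitting versus DMSO baseline.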

Measured: AC50

NC(=O)C(F)(F)C(F)(F)C(F)(F)F
inactive: [1] | [2] | [3] | [4] | [5] | [6] | [7] | [8] | [9] | [10]

C=CC(=O)OCC(F)(F)C(F)(F)C(F)(F)COC(=O)C=C
active: [1] 2.55 µM and 1.94 µM | [2] 2.51 µM and 2.73 µM | [3] 2.37 µM and 737 nM | [4] 918 nM and 499 nM | [5] 5.8 µM and 4.94 µM | [6] 2.35 µM and 1.96 µM | [7] 3.85 µM and 3.09 µM | [9] 28.4 µM and 17.6 µM | [10] 36.6 µM and 41.6 µM

Nc1cc([N+](=O)[O-])cc(Cl)c1O
inactive: [1] | [2] | [3] | [4] | [5] | [6] | [7] | [9] | [10]

O=C1c2c(O)ccc(Nc3ccc(CCO)cc3)c2C(=O)c2c([N+](=O)[O-])ccc(O)c21
active: [1] 8.52 µM | [2] 20 µM | [4] 29.5 µM | [6] 9.03 µM | [9] 27 µM
inactive: [5] | [7] | [10]

O=S(=O)(OCC(F)(F)F)C(F)(F)C(F)(F)C(F)(F)C(F)(F)F
inactive: [1] | [2] | [4] | [5] | [6] | [7] | [9] | [10]

CO[Si](C)(CCC(F)(F)C(F)(F)C(F)(F)C(F)(F)C(F)(F)C(F)(F)F)OC
inactive: [1] | [2] | [4] | [5] | [6] | [7] | [8] | [9] | [10]

O=C(O)C(F)(F)OC(F)(F)C(F)(F)OC(F)(F)C(F)(F)OC(F)(F)F
inactive: [1] | [2] | [4] | [5] | [6] | [7] | [9] | [10]

CCN(CC)c1ccc(C=O)c(O)c1
inactive: [1] | [2] | [4] | [5] | [6] | [7] | [8] | [9] | [10]

Brc1nc2ccccc2s1
inactive: [1] | [2] | [4] | [5] | [6] | [7] | [9] | [10]

CNS(=O)(=O)C(F)(F)C(F)(F)C(F)(F)C(F)(F)C(F)(F)C(F)(F)C(F)(F)C(F)(F)F
active: [6] 800 nM and 1.94 µM
inactive: [1] | [2] | [4] | [5] | [7] | [9] | [10]

OCC(O)CC(F)(F)C(F)(F)C(F)(F)C(F)(F)F (centres undefined)
inactive: [1] | [2] | [4] | [5] | [6] | [7] | [8] | [9] | [10]

NCC(F)(F)C(F)(F)C(F)(F)C(F)(F)C(F)(F)C(F)(F)C(F)(F)C(F)(F)F
inactive: [1] | [2] | [4] | [5] | [6] | [7] | [9] | [10]

CN(C(=O)C(F)(F)C(F)(F)C(F)(F)F)[Si](C)(C)C
inactive: [1] | [2] | [4] | [5] | [6] | [7] | [8] | [9] | [10]

Cc1cnccn1
inactive: [1] | [2] | [4] | [5] | [6] | [7] | [8] | [9] | [10]

OCC(F)(F)C(F)(F)C(F)(F)CO
inactive: [1] | [2] | [4] | [5] | [6] | [7] | [8] | [9] | [10]

O=C(O)C(F)(F)C(F)(F)C(F)(F)OC(F)(F)F
inactive: [1] | [2] | [4] | [5] | [6] | [7] | [9] | [10]

OCCCCC(F)(F)C(F)(F)C(F)(F)C(F)(F)F
inactive: [1] | [2] | [4] | [5] | [6] | [7] | [9] | [10]

CC1=CC2C3C=CC(C3)C2C1C (centres undefined)
inactive: [1] | [2] | [4] | [5] | [6] | [7] | [9] | [10]

FC(F)(F)C(F)(F)C(F)(F)C(F)(F)C(F)(F)C(F)(F)CC[Si](Cl)(Cl)Cl
inactive: [1] | [2] | [4] | [5] | [6] | [7] | [8] | [9] | [10]

Cc1cc(O)c(C(C)(C)C)cc1C(C)(C)C
active: [1] 5.42 µM | [2] 5.28 µM | [4] 9.12 µM | [5] 6.54 µM | [6] 5.41 µM | [7] 4.51 µM | [8] 2.89 µM | [9] 3.63 µM | [10] 2.33 µM

C=C(C)C(=O)OCC(F)(F)C(F)(F)C(F)(F)C(F)F
inactive: [1] | [2] | [4] | [5] | [6] | [7] | [9] | [10]

O=C(Cl)C(F)(F)C(F)(F)C(F)(F)C(F)(F)C(F)(F)C(F)(F)F
inactive: [1] | [2] | [4] | [5] | [6] | [7] | [9] | [10]

CCN(CC)c1ccc2c(c1)Oc1cc(N(CC)CC)ccc1C21OC(=O)c2ccccc21
inactive: [1] | [2] | [4] | [5] | [6] | [7] | [9] | [10]

O=C(F)C1(F)C(F)(F)C(F)(F)C(F)(F)C(F)(F)C1(F)F
inactive: [1] | [2] | [4] | [5] | [6] | [7] | [9] | [10]

O=C=Nc1cccc2c(N=C=O)cccc12
inactive: [1] | [2] | [4] | [5] | [6] | [7] | [8] | [9] | [10]

Cc1cc(C)c(O)c(C(C)(C)C)c1
active: [1] 34.4 µM | [2] 35.2 µM | [4] 32.8 µM | [5] 34 µM | [6] 34.7 µM | [7] 30.9 µM | [9] 34.2 µM | [10] 33.5 µM

O=C1C=CC(=O)N1c1ccc(Cc2ccc(N3C(=O)C=CC3=O)cc2)cc1
active: [1] 2 µM | [2] 1.91 µM | [4] 3.48 µM | [5] 1.99 µM | [6] 1.5 µM | [7] 2.48 µM | [9] 6.7 µM | [10] 1.97 µM

O=C(O)CCC(F)(F)C(F)(F)C(F)(F)F
inactive: [1] | [2] | [4] | [5] | [6] | [7] | [8] | [9] | [10]

OC(O)C(F)(F)C(F)(F)F
inactive: [1] | [2] | [4] | [5] | [6] | [7] | [9] | [10]

O=C(O)C(F)(F)C(F)(F)C(F)(F)C(F)(F)C(F)(F)C(F)(F)C(F)F
inactive: [1] | [2] | [4] | [5] | [6] | [7] | [8] | [9] | [10]

CCOC(=O)CC(=O)C(F)(F)C(F)(F)F
inactive: [1] | [2] | [4] | [5] | [6] | [7] | [9] | [10]

NC(=O)C(F)(F)C(F)(F)C(F)(F)C(F)(F)C(N)=O
inactive: [1] | [2] | [4] | [5] | [6] | [7] | [8] | [9] | [10]

O=C(Cl)C(F)(F)C(F)(F)C(F)(F)C(F)(F)C(F)(F)C(F)(F)C(F)(F)F
inactive: [1] | [2] | [4] | [5] | [6] | [7] | [9] | [10]

OCC(F)(F)C(F)(F)C(F)(F)C(F)(F)C(F)(F)C(F)(F)CO
inactive: [1] | [2] | [4] | [5] | [6] | [7] | [9] | [10]

OCC(O)CC(F)(F)C(F)(F)C(F)(F)C(F)(F)C(F)(F)C(F)(F)C(F)(F)C(F)(F)F (centres undefined)
inactive: [1] | [2] | [4] | [5] | [6] | [7] | [9] | [10]

O=C(O)C(F)(F)C(F)(F)C(F)(F)OC(F)(C(F)(F)F)C(F)(F)F
inactive: [1] | [2] | [4] | [5] | [6] | [7] | [9] | [10]
